Data on eleven compounds can be found in PubChem BioAssay (NCATS).

Each structure is given as a SMILES string. Records with an inconclusive call do not appear. A number with no mark means an inactive call. The source made the active and inactive calls. Calls follow the shape of the dose curve; as a rule, active = well fitted activation curve with a large enough effect; inconclusive = small, poorly fitted or top-dose-only effect; inactive = no such curve, though single readings can be large or run the other way.
% is scaled to controls: 0 for no effect and ±100 for the full control effect.

The target in the experiment is Rap guanine nucleotide exchange factor 4 (Homo sapiens) (UniProt Q8WZA2). Kind of experiment: Confirmatory qHTS for agonist of cAMP-regulated guanine nucleotide exchange factor 4 (EPAC2) (AID 1645884).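 Also: nucleotide exchange releases bodipy-GDP from Rap1 and this lowers its fluorescence; nearly all actives have a fitted effect of over 65% in size.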 The conditions noted are these: EPAC2 GEF activity, Rap1B-BODIPY-GDP fluorescence; series mostly up to 154 µM; activation: at the top concentration.
Rap guanine nucleotide exchange factor 4 (Homo sapiens), sequence (Q8WZA2 whole entry, looked up): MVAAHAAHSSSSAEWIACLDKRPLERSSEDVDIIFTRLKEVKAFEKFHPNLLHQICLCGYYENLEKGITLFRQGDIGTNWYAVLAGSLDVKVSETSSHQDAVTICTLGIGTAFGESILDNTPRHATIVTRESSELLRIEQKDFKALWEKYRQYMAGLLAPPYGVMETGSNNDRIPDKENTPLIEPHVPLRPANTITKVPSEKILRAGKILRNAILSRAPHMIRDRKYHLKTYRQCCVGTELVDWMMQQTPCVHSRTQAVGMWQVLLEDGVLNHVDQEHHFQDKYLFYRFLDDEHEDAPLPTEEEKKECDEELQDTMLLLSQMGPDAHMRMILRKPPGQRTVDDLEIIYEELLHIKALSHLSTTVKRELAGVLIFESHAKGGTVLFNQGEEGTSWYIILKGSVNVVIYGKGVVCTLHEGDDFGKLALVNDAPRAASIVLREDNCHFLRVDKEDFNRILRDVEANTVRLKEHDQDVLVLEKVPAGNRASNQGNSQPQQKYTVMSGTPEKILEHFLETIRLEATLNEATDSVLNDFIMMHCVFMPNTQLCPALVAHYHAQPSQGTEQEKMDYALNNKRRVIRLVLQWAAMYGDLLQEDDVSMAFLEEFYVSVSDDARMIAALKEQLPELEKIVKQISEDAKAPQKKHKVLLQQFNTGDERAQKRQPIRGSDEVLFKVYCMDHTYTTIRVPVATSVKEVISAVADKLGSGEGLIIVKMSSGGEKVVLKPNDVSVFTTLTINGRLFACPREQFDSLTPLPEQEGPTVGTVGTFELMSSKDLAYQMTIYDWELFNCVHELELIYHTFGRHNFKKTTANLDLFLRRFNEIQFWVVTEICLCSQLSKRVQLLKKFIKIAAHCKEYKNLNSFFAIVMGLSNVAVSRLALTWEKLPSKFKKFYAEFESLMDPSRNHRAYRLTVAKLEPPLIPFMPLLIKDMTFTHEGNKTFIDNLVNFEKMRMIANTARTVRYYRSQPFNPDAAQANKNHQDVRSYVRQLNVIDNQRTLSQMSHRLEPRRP
For the compound `Cc1cc(OCCCSc2nc(-c3ccc(C(C)(C)C)cc3)nc3cc(=O)[nH]n23)ccc1Cl`, the “activation” value was 9.11% [at 83.8 µM, percent relative to cAMP agonist control].

On to `O=C(Nc1cccc(Cl)c1)c1c(NC(=O)C(F)(F)F)sc2c1CCCC2`, for which the “activation” value is 1.9% [at 83.8 µM, percent relative to cAMP agonist control].

In the case of `COc1ccc(CCNC(=O)Cn2nc(C)c3c(C)n(-c4ccc(C)cc4)nc3c2=O)c(OC)c1`, the “activation” value was 12.7% [at 83.8 µM, percent relative to cAMP agonist control].

Consider `Cc1cc(Cl)ccc1NC(=O)Cn1nc(C)c2c(C)n(-c3ccccc3)nc2c1=O`, for which the “activation” value was 5.99% [at 83.8 µM, percent relative to cAMP agonist control].

With `Cc1ccc2c(c1)-c1c(c(C(=O)N3CCN(c4cc(C)ccc4C)CC3)nn1C)CS2`, the “activation” value was 18.5% [at 83.8 µM, percent relative to cAMP agonist control].

With `Oc1c(C(c2ccccc2)N2CCN(c3cccc(Cl)c3)CC2)sc2nc(-c3ccco3)nn12` (stereo unspecified), the “activation” value is 15.5% [at 83.8 µM, percent relative to cAMP agonist control].

`Oc1cccc(C(Nc2ccccn2)c2ccc3cccnc3c2O)c1Cl` (stereo unspecified): the “activation” value is 6.98% [at 83.8 µM, percent relative to cAMP agonist control].

Take `CC(C)(C)c1ccc(-c2nc(SCCCOc3ccccc3)n3[nH]c(=O)cc3n2)cc1`: the “activation” value was 7.42% [at 83.8 µM, percent relative to cAMP agonist control].

In the case of `CCOC(=O)c1c(NC(=O)c2ccc(S(=O)(=O)N(C)C3CCCCC3)cc2)sc2c1CCN(C(C)C)C2`, the “activation” value was -102% [at 83.8 µM, percent relative to cAMP agonist control].

With `O=C(CSc1nc(-c2ccc(F)cc2)nc2c1Cc1ccccc1O2)Nc1cccc(C(=O)O)c1`, the Potency result was “inactive”.

`Cc1cccc(OCCCSc2nc(-c3ccc(C(C)(C)C)cc3)nc3cc(=O)[nH]n23)c1C`: the “activation” value is 16.5% [at 83.8 µM, percent relative to cAMP agonist control].
